Neddylation inh: inhibitors of human cullin neddylation | P61081+Q13564 | TR-FRET cullin neddylation, biochemical | inhibition, % at 25 µM | 360,000 tested, 0.58% active; in the data active = inhibition above about 36%
DAGLB inhibitor: diacylglycerol lipase beta (human) inhibition; AID 504411; 340,000 tested, 0.059% active; inhibition, % at 5.17 µM; HEK293T DAGLB membrane lysate, EnzChek fluorogenic substrate; in the data active = inhibition above about 34%;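 also: 0% = enzyme with vehicle and 100% = wells lacking enzyme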
Target sequence (Q8NCG7 whole entry, looked up): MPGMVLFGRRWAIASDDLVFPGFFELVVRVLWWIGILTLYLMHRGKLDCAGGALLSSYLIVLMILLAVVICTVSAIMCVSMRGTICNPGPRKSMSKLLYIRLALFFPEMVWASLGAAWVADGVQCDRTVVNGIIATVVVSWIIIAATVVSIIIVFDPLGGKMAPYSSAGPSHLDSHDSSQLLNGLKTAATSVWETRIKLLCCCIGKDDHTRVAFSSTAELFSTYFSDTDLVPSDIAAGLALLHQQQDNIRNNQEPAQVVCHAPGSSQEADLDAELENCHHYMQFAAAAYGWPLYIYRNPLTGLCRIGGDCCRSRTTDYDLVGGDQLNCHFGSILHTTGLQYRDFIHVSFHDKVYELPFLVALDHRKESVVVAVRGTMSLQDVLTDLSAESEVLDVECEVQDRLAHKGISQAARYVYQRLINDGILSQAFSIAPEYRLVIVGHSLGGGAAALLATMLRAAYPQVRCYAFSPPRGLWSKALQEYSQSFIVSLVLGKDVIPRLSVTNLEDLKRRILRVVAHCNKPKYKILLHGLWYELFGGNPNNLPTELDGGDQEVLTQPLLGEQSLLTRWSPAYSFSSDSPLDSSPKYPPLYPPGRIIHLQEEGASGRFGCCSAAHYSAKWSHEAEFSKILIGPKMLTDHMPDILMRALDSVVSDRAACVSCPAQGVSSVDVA
NadD inh: blocks S. aureus nicotinate mononucleotide adenylyltransferase; AID 602399; purified NadD enzyme, colorimetric absorbance read-out; 360,000 tested, 0.78% active; inhibition, % at 20 µM; in the data active = inhibition above about 26%
HGIII-sPLA2 inh: Inhibits HGIII-sPLA2 liposome hydrolysis, primary screen | Q9NZ20 | 370,000 tested, 0.56% active | QFRET BODIPY PC-A2 liposome hydrolysis, fluorescence | inhibition, % at 12.2 µM;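 active = inhibition above mean plus 3 SD of compounds lying within the high and low control bounds, cut at about 19% in these data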;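 also: 0% = median of test compound wells and 100% = no enzyme DMSO wells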
ARNT TACC3 PPI: disruptors of human ARNT/TACC3 interaction; inhibition, % at 9.99 µM; 390,000 tested, 0.66% active; Q9Y6A5; AlphaScreen His-ARNT PAS-B/GST-TACC3 binding, luminescence; TACC3 fragment carries E629A point mutation; AID 623870;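 active = mean inhibition of replicates at least 50% and at least half of replicates each reaching 50%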;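 also: 0% = complete ARNT plus TACC3 wells and 100% = ARNT alone without TACC3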
ARNT Alpha ctr: AlphaScreen artifact in ARNT/TACC3 counter-screen. shares compounds with ARNT TACC3 PPI. His-ARNT PASB-GST AlphaScreen artifact counter-screen, luminescence. AC50, µM (highest dose often 68 µM), for the others: top-dose activity change, negative = signal decrease. 1,200 tested, 50% active;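 active = every separate test run was called active for a drop in luminescence, with AC50 within twice the top valid dose, actives reach about 71 µM in these data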
* hit, by the source's call; / = no result shown; + = active, no number; [ ] = another dose, or the depositor's remark. Shown are actives, neighbours in structure and some others; about 2% of the full set was active somewhere.

SMILES | Neddylation inh | DAGLB inhibitor | NadD inh | HGIII-sPLA2 inh | ARNT TACC3 PPI | ARNT Alpha ctr
COc1ccc(NC(=O)N[C@H]2C=C[C@H](CC(=O)NC3CCC3)O[C@H]2CO)cc1 | / | / | / | / | -3.1 | /
O=C(CSc1ccc(-c2ccccn2)nn1)NCc1ccccc1 | -2.0 | 0.2 | -4.9 | 1.5 | 102.1* | 41.1µM*
CC[N+](CC)(CC)CCOc1ccc(/C=C/c2ccccc2)cc1 | -6.4 | 7.9 | 5.5 | 0.2 | -11.8 | /
COc1ccc2oc(C(=O)OC(C)C(=O)N3CCC(C)CC3)c(C)c2c1 (configuration not stated) | / | -5.3 | -0.9 | -1.9 | 0.7 | /
Cc1coc2c(C)c3oc(=O)c(CCC(=O)N[C@@H](C)C(=O)N[C@@H](Cc4ccccc4)C(=O)O)c(C)c3cc12 | / | 2.0 | 3.4 | -15.3 | 74.3* | -35.6%
COc1ccccc1C(=O)N1C[C@@H]2[C@H](c3ccccc31)[C@@H](CO)N2C(=O)C1CCCC1 | / | / | / | / | -8.6 | /
O=C(CSc1n[nH]c(-c2ccccn2)n1)Nc1cccc(Cl)c1 | 1.6 | 1.7 | -4.7 | -23.4 | 55.5* | 13.6µM*
Cc1cc(=O)n2c3c(c4c(cc13)c(CN(C)C)cc(=O)n4C)OC2 | / | -1.1 | -0.1 | 14.0 | 33.7* | -21.2%
Oc1c(CN2CCN(c3ccccc3)CC2)cc(Br)c2cccnc12 | 2.0 | -7.8 | 6.1 | 0.5 | 59.3* | 2.37µM*
COc1ccc(-c2ccc(C(c3c(C)[nH][nH]c3=O)c3c(C)[nH][nH]c3=O)o2)c([N+](=O)[O-])c1 | 2.8 | 1.2 | 16.6 | -44.2 | 4.2 | /
c1ccc(Nc2nc(-c3ccncc3)cs2)cc1 | -13.8 | 1.6 | 3.2 | -10.9 | -2.2 | /
C#CCOCCOCCOCCNc1nc(N2CCN(C(=O)[C@H](CC(N)=O)n3cc([C@@H](N)CC(N)=O)nn3)CC2)nc(N2CCN(C(=O)[C@H](CC(N)=O)n3cc([C@@H](N)CC(N)=O)nn3)CC2)n1 | -6.9 | -1.0 | 3.0 | 2.9 | 45.8* | -7.4%
O=C(NC1CCc2ccccc2C1)c1cc(-c2ccccc2)on1 (configuration not stated) | / | / | / | / | / | -1.8%[38 µM]
Cc1noc(C)c1NC(=O)N(C)C[C@H]1Oc2ccc(NC(=O)Nc3cccc4ccccc34)cc2C(=O)N([C@@H](C)CO)C[C@H]1C | / | / | / | / | 11.7 | /
CCNC(=S)NNC(=O)c1ccccc1Cl | -5.1 | -4.2 | -6.3 | 5.1 | -11.6 | /
O=C(NC(=S)Nc1nc(-c2ccccc2)cs1)c1cccnc1 | -3.9 | 0.0 | 11.6 | 7.0 | 0.0 | /
CO[C@H]1CN(C)C(=O)c2ccc(NC(=O)Nc3cc(F)ccc3F)cc2OC[C@@H](C)N(C(=O)c2cnccn2)C[C@@H]1C | / | / | / | / | 1.4 | /
COc1ccc(C2CC(=O)Oc3c(C(CCN4CCCCC4)c4ccc(N(C)C)cc4)c(OC)cc(OC)c32)cc1 (configuration not stated) | -17.5 | 3.9 | 4.5 | -2.5 | 39.2* | 17.1µM*
O=C(NCCCn1ccnc1)C(=O)NCC1OCCN1S(=O)(=O)c1ccccc1 (configuration not stated) | 6.1 | -1.0 | 0.9 | 7.1 | 56.7* | 61.7µM*
C[C@H](CO)N1C[C@H](C)[C@H](CN(C)S(=O)(=O)c2cn(C)cn2)OCCCC[C@H](C)Oc2ccc(NC(=O)Nc3ccc(C(F)(F)F)cc3)cc2C1=O | / | / | / | / | 10.8 | /
Cc1noc(C)c1NC(=O)N(C)C[C@@H]1Oc2ccc(NC(=O)Nc3cccc4ccccc34)cc2C(=O)N([C@@H](C)CO)C[C@@H]1C | / | / | / | / | 1.5 | /
CN(C)CCN(C(=O)c1ccc2c(c1)CCCC2)c1nc2cc3c(cc2s1)OCCO3 | 9.3 | -3.5 | 13.0 | 4.1 | 52.2* | 23.7µM*
O=C(CCN1C(=O)S/C(=C\c2ccccc2)C1=O)Nc1ccc(S(=O)(=O)Nc2nccs2)cc1 | -33.1 | 4.8 | 28.8 | -68.0 | 2.3 | /
C[C@@H]1CN([C@H](C)CO)C(=O)c2cc(N(C)C)ccc2O[C@@H](C)CCCCO[C@@H]1CN(C)Cc1ccc2c(c1)OCO2 | / | / | / | / | 57.2* | 57.5µM*
Fc1ccc(-c2ccc(CNCc3ccccn3)o2)cc1 | 0.2 | -2.9 | -4.5 | -0.9 | 61.4* | -28.7%
SMILES | Neddylation inh | DAGLB inhibitor | NadD inh | HGIII-sPLA2 inh | ARNT TACC3 PPI | ARNT Alpha ctr
Cn1cnc(S(=O)(=O)N2CCCCN3[C@H](CO)[C@@H](c4ccc(-c5cccc(F)c5)cc4)[C@@H]3C2)c1 | / | / | / | / | -3.2 | /
c1ccc(-c2nc3cc4ccccc4cc3[nH]2)nc1 | 43.9* | -0.7 | 6.7 | 5.0 | 15.4* | -36.2%
COC(=O)C(CC#Cc1ccc2c(c1)[C@]1(C(=O)N2)[C@H](c2ccc(O)cc2)N2[C@H](c3ccccc3)[C@H](c3ccccc3)OC(=O)[C@H]2[C@@H]1C(=O)N1CCCCCCC1)C(=O)OC | / | / | / | / | 67.9* | -32.7%[38 µM]
Cc1ccc(C2CCN(C(=S)Nc3cccc(C)c3)C2)cc1 (configuration not stated) | -2.5 | -8.1 | -6.5 | 9.2 | 57.7* | -12.3%
CN(C)CC#Cc1ccc([C@@H]2[C@H](CO)N3CCCCN(CC4CC4)C[C@@H]23)cc1 | / | / | / | / | 6.8 | /
C[C@@H]1CCCCO[C@H](CN(C)Cc2ccc3c(c2)OCO3)[C@@H](C)CN([C@H](C)CO)C(=O)c2cc(NC(=O)C3CCCCC3)ccc2O1 | / | / | / | / | -2.4 | /
O=C(O)CSc1c(O)c2ccccc2[nH]c1=O | 11.6 | 0.2 | 3.5 | 1.6 | 60.3* | -9.6%
COc1cccc(-c2cc3nc(-c4ccccc4)cc(N4CCN(C(=O)c5ccoc5)CC4)n3n2)c1 | -47.0 | -1.1 | 20.3 | 5.0 | / | /
O=C(NCCCn1ccnc1)C(=O)NCC1OCCCN1S(=O)(=O)c1ccccc1 (configuration not stated) | 0.0 | -0.2 | -4.7 | -0.9 | 39.6* | -11.2%
C[C@@H]1CN([C@H](C)CO)C(=O)c2cccc(NC(=O)Nc3ccccc3)c2O[C@H]1CN(C)C(=O)Nc1ccccc1 | / | / | / | / | -3.4 | /
O=C(CSc1nnc(-c2ccccn2)o1)Nc1cccc(Cl)c1 | -15.0 | 1.4 | 2.3 | -4.5 | 0.8 | /
CNCc1cn2cc(Cl)ccc2n1 | 17.7 | 0.7 | 0.6 | 17.6 | 66.8* | -8.2%
Cc1nnc(NC(=O)CSc2nnc(CNC(=O)c3ccc(F)cc3)o2)s1 | -13.0 | 0.9 | -1.8 | 0.1 | 46.5* | -8.0%
CCSc1nnc(NC(=O)C2CCCCC2C(=O)O)s1 (configuration not stated) | 1.9 | -2.0 | 1.3 | 1.9 | + | -0.1%

From PubChem
